Test results published in PubChem BioAssay (Tox21).
Inconclusive results are not listed. A call without a number means that no potency is given here. The source made the active and inactive calls. Calls follow the shape of the full dose curve.

target: Thyrotropin receptor (Homo sapiens) (UniProt P16473); assay: qHTS assay to identify small molecule antagonists of the thyroid stimulating hormone receptor (TSHR) signaling pathway (AID 1259385); conditions: TSHR-HEK293 cAMP HTRF, TSH-stimulated antagonist mode; series mostly up to 92.4 µM; also: nearly all actives have a fitted effect of over 20% in size
Description: U.S. Tox21 Program National Center for Advancing Translational Sciences [NCATS] NIH Chemical Genomics Center [NCGC] U.S. Environmental Protection Agency [EPA] National Institutes of Environmental Health Sciences [NIEHS] National Toxicology Program [NTP] U.S. Food and Drug Administration [FDA] Tox21 Assay Overview: TSHR is the receptor for thyrotropin (thyroid stimulating hormone or TSH), a member of the glycoprotein hormone family. TSH is released by the anterior pituitary gland and is the main regulator of thyroid gland growth and development. Upon binding circulating thyrotropin, a G-protein signal cascade activates adenylyl cyclase and […] cAMP concentration is increased. cAMP is a key second messenger involved extensively in cellular signal transduction pathways associated with the majority of G-protein coupled receptors (GPCRs). The activation of these GPCRs by neurotransmitters, lipids, nucleotides, peptides and hormones results in the activation or the inhibition of plasma membrane-bound adenylate cyclase through heterotrimeric G-proteins. A cell-based TSHR assay can be used to screen chemical compounds that modulate TSHR either in agonist or antagonist mode.
Tox21 Assay Protocol Summary: TSHR-Hek293 cells were dispensed at 800 cells/4uL/well in 1536-well white plates using a Multidrop dispenser. After the assay plates were incubated at a 37C/5% CO2 incubator for 18 hrs, 23 nL of compounds dissolved in DMSO, positive controls or DMSO only was transferred to the assay plate by a pin tool, followed by 1 ul medium containing Ro20-1724. For the antagonist mode screening, 1 uL of TSH was added on the top of the cell/compound mixtures to achieve a final agonist concentration of 1.5 ng/mL. After 30 min of incubation at room temperature, 2.5 ul/well of cAMP-d2 and 2.5 ul/well of anti-cAMP-cryptate were added respectively into the assay plates using a Flying Reagent Dispenser. The plates were incubated at room temperature for 1 hr. The fluorescence intensity in the plates was measured using an Envision plate reader. Each test compound was measured at 15 concentrations and in triplicates.

Thyrotropin receptor (Homo sapiens), sequence (P16473 whole entry, looked up): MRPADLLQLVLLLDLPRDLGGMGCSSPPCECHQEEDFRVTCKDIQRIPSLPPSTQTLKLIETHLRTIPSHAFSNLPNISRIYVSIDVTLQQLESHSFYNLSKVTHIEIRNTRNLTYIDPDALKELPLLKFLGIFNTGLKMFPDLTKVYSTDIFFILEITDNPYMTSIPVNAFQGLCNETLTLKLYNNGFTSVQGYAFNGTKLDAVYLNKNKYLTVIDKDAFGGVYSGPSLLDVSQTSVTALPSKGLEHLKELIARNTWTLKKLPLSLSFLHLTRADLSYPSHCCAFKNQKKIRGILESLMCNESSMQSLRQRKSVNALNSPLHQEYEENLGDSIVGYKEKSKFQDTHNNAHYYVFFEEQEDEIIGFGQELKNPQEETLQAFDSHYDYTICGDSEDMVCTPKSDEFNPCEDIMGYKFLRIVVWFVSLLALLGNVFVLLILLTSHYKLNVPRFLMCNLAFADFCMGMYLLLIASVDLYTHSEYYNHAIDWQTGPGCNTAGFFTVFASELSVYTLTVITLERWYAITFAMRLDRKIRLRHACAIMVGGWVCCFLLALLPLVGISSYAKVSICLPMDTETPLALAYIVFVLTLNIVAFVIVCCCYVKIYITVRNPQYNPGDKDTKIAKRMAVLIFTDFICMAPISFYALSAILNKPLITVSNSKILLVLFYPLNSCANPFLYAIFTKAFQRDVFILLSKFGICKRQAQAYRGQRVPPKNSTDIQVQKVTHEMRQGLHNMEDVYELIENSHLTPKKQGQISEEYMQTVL

SMILES | Potency
CCCCCOC(=O)c1ccccc1C(=O)OCCCCC | inactive
CC1C=[C-]C=C1.[C-]#[O+].[C-]#[O+].[C-]#[O+].[Mn] | inactive
CCOP(=S)(OCC)SCCSCC | inactive
c1ccc2c(c1)oc1ccccc12 | inactive
CN(C)CCO | inactive
Nc1c(Cl)c(Cl)nc(C(=O)O)c1Cl | inactive
O=NN1CCCCCCC1 | inactive
O=C1CCCN1 | inactive
C1CC2OC2CC1C1CO1 (stereo not given) | inactive
COC(=O)NC(=S)Nc1ccccc1NC(=S)NC(=O)OC | inactive
CCC[CH2][Sn]([Cl])([Cl])[Cl] | inactive
CC(=O)C=C(C)C | inactive
O=[N+]([O-])c1ccc([As](=O)(O)O)cc1 | inactive
COC(=O)c1ccccc1C(=O)OC | inactive
Nc1ccccc1C(=O)O | inactive
Clc1ccc(Cl)cc1 | inactive
CCCN(CCC)N=O | inactive
CC(C)N1C(=O)c2ccccc2NS1(=O)=O | inactive
Cc1[nH]c(=O)n(C(C)(C)C)c(=O)c1Cl | inactive
CC(C)(C)OOC(C)(C)C | inactive

SMILES | Potency
CCN(CC)CCO | inactive
COP(N)(=O)SC (stereo not given) | inactive
Cn1cc(-c2ccccc2)c(=O)c(-c2cccc(C(F)(F)F)c2)c1 | inactive
O=[N+]([O-])c1ccccc1 | inactive
CCC[N+](=O)[O-] | inactive
CC(C)(C)C(O)(CCc1ccc(Cl)cc1)Cn1cncn1 (stereo not given) | inactive
Nc1ccc(Br)cc1 | inactive
NCC(O)c1ccc(O)cc1 (stereo not given) | inactive
CNC(=O)Oc1ccccc1OC(C)C | inactive
O=NN1CCCC1 | inactive
CC(Br)C(=O)O (stereo not given) | inactive
CCNc1nc(NC(C)C)nc(SC)n1 | inactive
ClCc1cccnc1 | inactive
O=Cc1cccc(Oc2ccccc2)c1 | inactive
c1cc2c3c(cccc3c1)CC2 | inactive
CC(C)OC(=O)Nc1ccccc1 | inactive
Cc1cc(Cl)ccc1O | inactive
CCCCCCCCCCCC#N | inactive
COc1ccc2c3c1O[C@H]1[C@@H](O)C=C[C@H]4[C@@H](C2)N(C)CC[C@@]341 | inactive
O=c1[nH]c2ccccc2c(=O)o1 | inactive
